Experimental findings from PubChem BioAssay AID720647 (Broad Institute, 2013) are described below.

The structures appear in SMILES notation. Several values for one entry are separate records, joined by “and”; a condition that tells them apart may be missing. Equal values may be shown once. The whole screen tested about 380,000 compounds, of which about 1,300 (0.34%) were called active.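 How the source made its calls: active means drop in luminescence signal, shown as inhibition above about 50% in the replicate tests (limit read from the data, passing the limit was not always enough); inconclusive means probably only some replicates passing the limit; inactive means the rest.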 Many of the other results were omitted from the sample, so actives are more common in it than they were. More than one record can exist for a structure, and the calls need not agree.

This assay deals with Drosophila bursicon receptor LGR2 (rickets). Kind of assay: inhibitors of bursicon-induced LGR2 CRE-luciferase signal, primary screen, cell-based, HEK293, CRE-luciferase reporter, bursicon stimulation (AID 720647).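 Further: agonist challenge used bursicon conditioned medium at about half maximal strength.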 The following applies: bursicon-stimulated, 4 h, at 9.99 µM, stronger effect = higher value. (Reporter assays use an easily measured gene product as a stand-in for the process of interest.)
Turning to `Cc1cc(C(=O)CSc2nc(N)cc(=O)[nH]2)c(C)n1-c1cccc(F)c1`, the inhibition (usually the relative decrease from the control value, in per cent) was 1.57% (inactive). With `C=CCn1c(C)cc(C2=NNC(=NCC)SC2)c1C` the figure was 84.5% (active); with `C[C@H](CO)N1C[C@H](C)[C@H](CN(C)Cc2ccccc2)OCCCC[C@H](C)Oc2ccc(NC(=O)Cc3ccccc3)cc2C1=O`, 24% (inactive). In the case of `C[C@H]1CN([C@@H](C)CO)S(=O)(=O)c2ccc(-c3cccc(C#N)c3)cc2O[C@H]1CN(C)CC1CC1` it was -1.41% (inactive); in that of `CCCCCCCCn1c2c(c(=N)c3c1CCC3)CCCC2`, 52.6% (active); in that of `C[C@@H]1CN([C@H](C)CO)C(=O)Cc2cc(NS(C)(=O)=O)ccc2O[C@@H]1CN(C)C(=O)Nc1ccc2c(c1)OCO2`, -12.8% (inactive). Take `Cc1nc(=O)c(-c2ccccc2)c(C)n1-c1ccc(Br)cc1`: the inhibition was 4.28% (inactive). With `C[C@@H]1CN([C@@H](C)CO)C(=O)c2cc(NS(=O)(=O)c3ccccc3)ccc2O[C@H]1CN(C)S(=O)(=O)c1ccc(Cl)cc1` the figure was 13.5% (inactive); with `CN(C)C(=O)c1cccc(-c2cnc3sc(NCc4ccc5c(c4)OCO5)nn23)c1`, 51.6% (active). In the case of `CC(C)CC#Cc1cnc2c(c1)C(=O)N([C@H](C)CO)C[C@H](C)[C@@H](CN(C)Cc1ccccc1C(=O)O)O2` it was 9.07% (inactive). In the case of `CNC[C@@H]1Oc2ccc(NC(=O)Nc3ccc4c(c3)OCO4)cc2C(=O)N([C@H](C)CO)C[C@@H]1C` it was -5.83% (inactive); in that of `O=C(COC(=O)c1ccccc1)c1ccc2c(c1)OCCO2`, 66.7% (active); in that of `CCOC(=O)C1=C(c2ccccc2)NC(=O)NC1c1cc(OC)c(OC)cc1OC` (configuration not stated), 8.83% (inactive).

Regarding `C[C@H](CO)N1C[C@H](C)[C@@H](CN(C)Cc2ccccc2)OCCCC[C@H](C)Oc2ccc(NC(=O)Cc3ccccc3)cc2C1=O`, the inhibition is 3.25% (inactive). In the case of `COc1ccc2c3c(n(C)c2c1)[C@H](CO)NCC31CCN(C(=O)Nc2ccccc2F)CC1` it was -4.04% (inactive); in that of `O=C(C[C@H]1C=C[C@@H](NC(=O)C2CCOCC2)[C@@H](CO)O1)NCC1CCCCC1`, 25% (inactive). With `C[C@H](CO)N1C[C@H](C)[C@H](CN(C)C(=O)Nc2ccccc2C(F)(F)F)OCc2cn(nn2)CCCC1=O` the figure was 3.25% (inactive); with `O=C(Nc1nc2ccccc2s1)c1ccc2c(c1)OCO2`, 79.6% (active); with `CCCC(=O)N1CC2(CN(C(=O)NC(C)C)C2)c2c([nH]c3cc(OC)ccc23)[C@@H]1CO`, 0.057% (inactive). In the case of `Cc1cnc(NC(=O)c2ccccn2)s1` it was 59.5% (active); in that of `CCOC(=O)C1=C(C)c2ccccc2OC1C(=O)OCC` (configuration not stated), -7.81% (inactive); in that of `O=C(CCc1ccccc1F)N1CCN(c2ccccc2)CC1`, -17% (inactive). Turning to `N[C@@H](Cc1ccccc1)C(=O)N1CCOCC1`, the inhibition is -3.78% (inactive). In the case of `CC=Cc1ccc2n(c1=O)C[C@H]1[C@H](CO)[C@@H](C(=O)NC3CCCC3)N(Cc3cccnc3)[C@@H]21` (mixture of isomers), the inhibition was 5.27% (inactive). In the case of `COCCCN(C(=O)Cn1ncc2c(=O)oc3ccc(C)cc3c21)C(C)c1ccncc1` (configuration not stated) it was 0.725% (inactive); in that of `C[C@@H]1CCCCO[C@H](CN(C)C(=O)NC2CCCCC2)[C@@H](C)CN([C@H](C)CO)C(=O)c2cc(NS(=O)(=O)c3ccc(F)cc3)ccc2O1`, -5.15% (inactive); in that of `Cn1cnc(S(=O)(=O)N2C[C@@H]3N[C@H](C2)C3c2ccc(/C=C/c3ccccc3)cc2)c1` (some centres not stated), 7.15% (inactive) and -2.81% (inactive).

On to `O=C(O)CC(CC(=O)N1CCOCC1)c1ccccc1` (configuration not stated), for which the inhibition was 7.83% (inactive).

With `C[C@@H]1CN([C@@H](C)CO)S(=O)(=O)c2ccc(C#CCN(C)C)cc2O[C@H]1CN(C)C(=O)C1CC1`, the inhibition was 6.68% (inactive). With `C[C@H]1CCCCO[C@H](CN(C)C(=O)Nc2ccccc2)[C@@H](C)CN([C@@H](C)CO)C(=O)c2cc(NC(=O)CCC(F)(F)F)ccc2O1` the figure was 8.75% (inactive); with `O=C(CCCc1ccccc1)NCc1ccccc1`, -36.7% (inactive).

Turning to `C[C@@H]1CN([C@@H](C)CO)C(=O)c2cc(C3=CCCC3)cnc2O[C@H]1CN(C)C(=O)c1ccccn1`, the inhibition was -11.6% (inactive). With `Cc1ccc(C(=O)N/C(=C/c2ccc(-c3cccc([N+](=O)[O-])c3)o2)C(=O)NCCCN(C)C)cc1` the figure was 77.8% (active); with `Cc1ccc2oc(=O)c3cnn(CC(=O)N4CCCCCC4)c3c2c1`, 15.6% (inactive).

In the case of `Cn1cnc(S(=O)(=O)N2C[C@@H]3N[C@H](C2)C3c2ccc(-c3ccccc3F)cc2)c1` (some centres not stated), the inhibition was 53% (active) and -30.1% (inactive). On to `COc1ccc2c3c(n(C)c2c1)[C@@H](CO)N(CC1CC1)CC31CN(C(=O)Nc2c(C)noc2C)C1`, for which the inhibition is -9.38% (inactive).

As for `CCC(=O)N1CC(=O)N2[C@@H](CO)[C@H](c3ccc(C#CC4CCCC4)cc3)[C@@H]2C1`, the inhibition is -13.8% (inactive). `COc1ccc2c(c1)c(=Cc1ccc(N(C)C)cc1)c1cc(-c3ccccc3)[n+](C)n12`: the inhibition was 102% (active). In the case of `Cc1csc(OCC(=O)Nc2ccc(C)c(C)c2)n1` it was 0.863% (inactive); in that of `CN1c2ccc(Br)cc2[C@@H]2[C@@H](CCN2C(=O)C2CCCC2)[C@H]1CO`, 1.06% (inactive).

As to `CCOC(=O)C(=Cc1ccccc1)C(=O)c1ccccc1`, the inhibition was 90.8% (active).

On to `C[C@@H]1CN([C@H](C)CO)C(=O)CCCn2cc(nn2)CO[C@@H]1CN(C)Cc1ccc2cccnc2c1`, for which the inhibition is -3.97% (inactive). Consider `O=C(CSc1ccccc1F)NC1CCS(=O)(=O)C1` (configuration not stated), for which the inhibition was 23.4% (inactive). In the case of `Cc1c(C(=O)NCCN(C)C)oc2ccc(S(=O)(=O)N3CCCC3)cc12` it was -6.68% (inactive). As for `O=C(NCCc1ccc(C(F)(F)F)cc1)c1ccc2c(c1)OCO2`, the inhibition is -2.8% (inactive).

For the compound `CC(=O)NC(c1ccccc1)c1nc(-c2ccccc2C)cs1` (configuration not stated), the inhibition is -19.2% (inactive). With `C[C@@H]1CCCCO[C@@H](CN(C)C)[C@@H](C)CN([C@H](C)CO)C(=O)c2cc(N(C)C)ccc2O1`, the inhibition is -6.42% (inactive). With `COc1ccc(-c2onc3ccc(C(C)=O)cc23)cc1` the figure was -9.6% (inactive).

Regarding `COCCNC(=O)C[C@H]1CC[C@H]2[C@H](COc3ccc(NC(=O)C4CCOCC4)cc3C(=O)N2C)O1`, the inhibition was -14% (inactive). In the case of `CCOc1ccc(NCCC(=O)c2ccc3c(c2)OCO3)cc1` it was -15.9% (inactive); in that of `O=S1(=O)CCC(NC(=S)SCc2ccccc2Br)C1` (configuration not stated), 69.2% (active). In the case of `COc1ccc2c3c([nH]c2c1)[C@@H](CO)N(C(=O)Nc1ccc(F)cc1)CC31CN(S(C)(=O)=O)C1` it was -10.4% (inactive); in that of `COc1ccc(S(=O)(=O)N(C)C[C@H]2OCCCC[C@H](C)Oc3ccc(NC(=O)Nc4ccc5c(c4)OCO5)cc3C(=O)N([C@@H](C)CO)C[C@@H]2C)cc1`, 21.6% (inactive). In the case of `CSc1ncnc2c1ncn2CCCNCc1ccco1` it was -1.41% (inactive); in that of `COc1ccc(-c2cn(CC[C@@H]3CC[C@@H](NC(=O)CCN4CCCCC4)[C@@H](CO)O3)nn2)cc1`, -11.8% (inactive); in that of `O=[N+]([O-])c1ccc(NS(=O)(=O)c2ccccc2)c(Cl)c1`, -13% (inactive).

As for `Cc1ccc(NC(=O)C2CCCN2C(=O)OCc2ccccc2)cc1C` (configuration not stated), the inhibition was 1.81% (inactive). In the case of `C[C@@H]1CN([C@@H](C)CO)C(=O)CCCn2cc(nn2)CO[C@H]1CN(C)Cc1ccc(C(=O)O)cc1` it was 6.13% (inactive).

As to `COCC#Cc1ccc([C@@H]2[C@H](CO)N3C(=O)CN(C(=O)C4CCC4)C[C@@H]23)cc1`, the inhibition was 3.87% (inactive). With `N#C[C@@H]1[C@H](c2ccc(C#Cc3ccccc3F)cc2)[C@H](CO)N1C(=O)C1CCCCC1` the figure was 74.8% (active); with `COc1ccc2c3c([nH]c2c1)[C@H](CO)N(Cc1cccc(F)c1)CC31CCN(CC2CC2)CC1`, 16% (inactive). With `COc1cccc2cc(/C(C)=N/NC(=O)c3ccco3)oc12` the figure was -27.1% (inactive); with `COc1cc(Cl)c(C)cc1NC(=O)COC(=O)c1cc(SC)ccc1Cl`, 7.1% (inactive); with `Cc1ccc(S(=O)(=O)N(C)C[C@@H]2Oc3ncc(-c4cc5ccccc5o4)cc3C(=O)N([C@H](C)CO)C[C@@H]2C)cc1`, 4.4% (inactive).

Take `Cc1ccnc(N2C(=O)c3ccccc3C2Nc2ccc3c(c2)OCCO3)c1` (configuration not stated): the inhibition was 66.5% (active). With `CC(C)CC#Cc1ccc([C@H]2[C@H]3CN(C(=O)CN4CCOCC4)CC(=O)N3[C@H]2CO)cc1` the figure was -1.92% (inactive). In the case of `COc1ccccc1-c1cn(CC[C@@H]2CC[C@H](NC(=O)c3ccccc3F)[C@H](CO)O2)nn1` it was 0.819% (inactive). With `CC(C)NC(=O)Nc1ccc2c(c1)CC(=O)N([C@H](C)CO)C[C@@H](C)[C@@H](CN(C)C(=O)Nc1ccc3c(c1)OCO3)O2` the figure was -3.26% (inactive); with `COc1cccc(/C=C/c2ccc3ccccc3n2)c1OC(C)=O`, 84.6% (active); with `O=C1c2ccccc2C(Nc2ccc3c(c2)OCCO3)N1Cc1ccco1` (configuration not stated), 0.038% (inactive).

In the case of `COCC(=O)N1CCCCN2[C@H](CO)[C@H](c3ccc(C#Cc4ccc(OC)cc4)cc3)[C@H]2C1`, the inhibition is -13.1% (inactive). For the compound `C[C@H]1CN([C@@H](C)CO)C(=O)c2cccc(NS(=O)(=O)c3ccccc3)c2O[C@@H]1CN(C)S(=O)(=O)c1cn(C)cn1`, the inhibition is 6.37% (inactive).
